Measurements: the supplement of paper PMC12636033
± gives the standard deviation of the averaged measurements. In all, about 33,000 sequences were measured (“E-score (rank enrichment, -0.5 to 0.5)”: median about -0.0043, highest 2% from about 0.24 on). This is one part of a sample in which the highest values are shown more often than they occur.

Each sequence was assayed on 2Sp-muMax20 (muMax20 with two 2,6-bis(methyl)pyridine Cys staples) (assay: PBM 8-mer E-score (E-score (rank enrichment, -0.5 to 0.5)); higher = stronger preferential binding).
Protocol: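 Protein binding microarray (universal PBM chip covering all 10-mers in fixed probe flanks) with chemically synthesized human Max(13-93) bHLH-LZ analogs (not full-length Max) bearing noncanonical residues (hArg, Tha, Aib, Nle at 65) and aromatic Cys staples. Read-out per 8-mer (and its reverse complement): E-score (rank-based enrichment, -0.5 to 0.5) and Z-score of median probe intensity.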

Row | Sequence | PBM 8-mer E-score
1 | GAATATAA | 0.215 ± 0.056
2 | ATCACATC | 0.0931 ± 0.021
3 | AGTTTAAA | 0.181 ± 0.021
4 | ATGCATTA | 0.319 ± 0.0086
5 | ACGTCCCG | -0.326 ± 0.046
6 | CCCGTCCA | -0.241 ± 0.017
7 | ATATGTAA | 0.0958 ± 0.035
8 | AATTTGGG | 0.254 ± 0.017
9 | AATAATGT | 0.241 ± 0.044
10 | CAGCTTGG | -0.0934 ± 0.012
11 | CTCTAGTA | 0.125 ± 0.045
12 | AATTATCT | 0.235 ± 0.023
13 | AGACATAC | -0.0281 ± 0.088
14 | ATATCCCG | 0.0776 ± 0.056
15 | ATACCAGG | -0.136 ± 0.023
16 | CAAATTTG | 0.117 ± 0.032
17 | AGATTGGA | 0.0807 ± 0.089
18 | CTAACATC | 0.0136 ± 0.022
19 | CAATGTGA | 0.146 ± 0.013
20 | TCATGTAA | 0.0907 ± 0.036
21 | GAGGCCTA | -0.184 ± 0.066
22 | AATAGTAA | 0.238 ± 0.06
23 | TACGCTAA | 0.218 ± 0.0075
24 | TCATAGCA | 0.159 ± 0.02
25 | ATATGATG | 0.181 ± 0.031

Row | Sequence | PBM 8-mer E-score
26 | ATACAGCA | 0.2373 ± 0.0021
27 | GGGCAAAC | -0.0742 ± 0.046
28 | TATAATCA | 0.248 ± 0.026
29 | GAATTATA | 0.19 ± 0.11
30 | ATCGATAA | 0.00019 ± 0.013
31 | ACTGCCGC | -0.11 ± 0.0048
32 | ATGTAATG | 0.134 ± 0.074
33 | CAGCGATC | -0.158 ± 0.022
34 | TACATACA | 0.211 ± 0.075
35 | CCACACAC | 0.0649 ± 0.082
36 | AAAATCAC | 0.28 ± 0.0095
37 | ACCCCTAG | 0.0238 ± 0.027
38 | CAAATGAG | 0.0988 ± 0.053
39 | AATGCAAC | 0.136 ± 0.035
40 | GACAGATC | 0.0282 ± 0.0066
41 | AACATATG | 0.0968 ± 0.03
42 | TAGGTCCA | -0.13 ± 0.058
43 | ATAATTAT | 0.274 ± 0.062
44 | CCACACTA | 0.261 ± 0.026
45 | ATTACTTG | 0.18 ± 0.017
46 | AAAAAGCT | 0.282 ± 0.011
47 | AACAAATT | 0.265 ± 0.0042
48 | ACTGTGGC | -0.025 ± 0.13
49 | ATTCGAGC | -0.0718 ± 0.14
50 | CACAAGGG | -0.0596 ± 0.022

Row | Sequence | PBM 8-mer E-score
51 | CAATTGGG | 0.136 ± 0.037
52 | GAGACCCA | -0.1 ± 0.07
53 | AAATATAG | 0.148 ± 0.036
54 | ACCATGTC | 0.0986 ± 0.05
55 | ACAGGCCC | -0.0606 ± 0.0054
56 | ATACATTG | 0.106 ± 0.029
57 | AGACCGTG | -0.2708 ± 0.0017
58 | GACTACAC | 0.016 ± 0.034
59 | CCACCCGG | -0.213 ± 0.012
60 | ACCTCTGC | -0.0962 ± 0.11
61 | ACGGCTAA | -0.0509 ± 0.014
62 | AAATAGGG | 0.208 ± 0.0056
63 | AACGTGAG | 0.0157 ± 0.023
64 | AAGGATAT | 0.0821 ± 0.052
65 | TATAAATA | 0.203 ± 0.1
66 | CCTGGATA | -0.0904 ± 0.0036
67 | ATCGAGAC | -0.161 ± 0.025
68 | TCATATAA | 0.227 ± 0.045
69 | GCTTTTAA | -0.0089 ± 0.0068
70 | ACATATAC | 0.158 ± 0.072
71 | CCGCCCCA | 0.344 ± 0.054
72 | CCTGCCCG | -0.0476 ± 0.0022
73 | ATATTATG | 0.274 ± 0.083
74 | ATTCGAGA | 0.239 ± 0.052
75 | AGCCCATA | 0.238 ± 0.035

Row | Sequence | PBM 8-mer E-score
76 | GAGTCAAA | -0.0157 ± 0.11
77 | ATTCCACC | 0.0112 ± 0.074
78 | CGCCTCCC | 0.00831 ± 0.026
79 | AGAGGGCT | -0.00447 ± 0.07
80 | CCAGAGCC | 0.0426 ± 0.067
81 | CCTATTAA | 0.154 ± 0.024
82 | GATAATCA | 0.291 ± 0.0043
83 | CCATGTAA | 0.122 ± 0.09
84 | CGATGTGA | 0.0746 ± 0.018
85 | CGCGGGAA | 0.0597 ± 0.013
86 | ACATGCAA | 0.0816 ± 0.11
87 | CACGTGGA | 0.398 ± 0.033
88 | AGATGCCG | -0.118 ± 0.13
89 | ACATACAG | 0.191 ± 0.11
90 | AGTAGGGG | 0.24 ± 0.072
91 | AAGCACTA | 0.0985 ± 0.0016
92 | AAAATAAC | 0.2 ± 0.041
93 | GTACCAAC | -0.0554 ± 0.078
94 | ATGAGGGC | 0.115 ± 0.015
95 | ATGATACG | 0.271 ± 0.071
96 | AAGTACTT | 0.109 ± 0.032
97 | ACTGAACG | -0.181 ± 0.086
98 | CTTGTATA | 0.17 ± 0.0046
99 | ATATGAAA | 0.219 ± 0.031
100 | CTCCATAA | 0.0393 ± 0.028

Row | Sequence | PBM 8-mer E-score
101 | ATCATGAG | 0.0344 ± 0.13
102 | TAATATAA | 0.242 ± 0.035
103 | AGTGAATA | -0.07056 ± 0.00064
104 | TGCCGTAA | -0.113 ± 0.098
105 | AATTAATG | 0.215 ± 0.028
106 | AGTAGGGC | 0.0658 ± 0.099
107 | ATAACAAC | 0.0625 ± 0.012
108 | AGCGTGAC | 0.0983 ± 0.058
109 | ATTACATC | 0.126 ± 0.094
110 | CCCGTGCG | -0.119 ± 0.06
111 | AAAGCTGA | 0.285 ± 0.0073
112 | GTAGCTTA | 0.179 ± 0.047
113 | TTAAATAA | 0.171 ± 0.051
114 | CATAGCAC | 0.301 ± 0.019
115 | ATTCTAGG | -0.0261 ± 0.025
116 | AATTGTAC | 0.22 ± 0.0078
117 | ATACCATA | 0.249 ± 0.041
118 | AAGATCTA | -0.063 ± 0.13
119 | GATAGCAC | 0.151 ± 0.043
120 | GGGGGAAA | -0.0158 ± 0.089
121 | CTATTGCC | -0.045 ± 0.019
122 | ACTGCTGC | 0.0474 ± 0.025
123 | ATTAATTA | 0.312 ± 0.065
124 | ACCGCAAA | -0.161 ± 0.043
125 | CTATCATA | 0.185 ± 0.013

Row | Sequence | PBM 8-mer E-score
126 | ACGTGGAA | 0.188 ± 0.014
127 | CACTGTGC | -0.123 ± 0.011
128 | CCTCAGAG | -0.228 ± 0.044
129 | AATGCGTA | 0.186 ± 0.021
130 | AGACAATA | 0.268 ± 0.026
131 | AAGACCCC | 0.0259 ± 0.047
132 | GAATAAAA | 0.0399 ± 0.044
133 | TATAGTGA | 0.249 ± 0.048
134 | GCTATACA | 0.148 ± 0.0048
135 | GCGCGTGA | 0.2082 ± 0.00059
136 | AATATGGC | 0.302 ± 0.044
137 | ACCTGGTA | -0.129 ± 0.0054
138 | AAGCGCTA | 0.0638 ± 0.1
139 | AAGCTGAT | 0.294 ± 0.012
140 | ATCAATTA | 0.28 ± 0.041
141 | CACAGAGC | -0.0473 ± 0.035
142 | CGTGGGTC | 0.00478 ± 0.056
143 | ATATTGCG | 0.117 ± 0.029
144 | AGATGTGA | 0.199 ± 0.019
145 | AAGATCTG | 0.0472 ± 0.038
146 | GCACGTGC | 0.472 ± 0.0076
147 | GTGTGAAA | 0.11 ± 0.0048
148 | GCATGATA | 0.226 ± 0.0026
149 | CTGATTCA | -0.006 ± 0.016
150 | AACGCGGC | -0.0876 ± 0.028

Row | Sequence | PBM 8-mer E-score
151 | CATCGTGA | -0.256 ± 0.15
152 | AATGGGGA | 0.112 ± 0.047
153 | AGAGGACT | -0.0403 ± 0.059
154 | GGCCCCAA | 0.00781 ± 0.067
155 | CCATGTGA | 0.268 ± 0.087
156 | CATAATGA | 0.1647 ± 0.0015
157 | AACTATTG | 0.24 ± 0.051
158 | TATGAATA | 0.169 ± 0.078
159 | CGGATAAC | -0.215 ± 0.003
160 | ATCGAGAA | 0.0729 ± 0.041
161 | ATATAGGG | 0.0694 ± 0.043
162 | CAATAACG | 0.0434 ± 0.0082
163 | ATATCAGG | 0.239 ± 0.032
164 | CACATCTC | -0.00875 ± 0.02
165 | CCGGGAAA | -0.0853 ± 0.032
166 | ATTTGTTC | 0.106 ± 0.018
167 | ATTGTACC | 0.0323 ± 0.019
168 | CTTATCGA | 0.0942 ± 0.054
169 | ACCAGCAG | -0.0797 ± 0.013
170 | AATTCCGA | -0.0265 ± 0.07
171 | GCCCCAAA | 0.188 ± 0.0029
172 | CTCCCCAG | 0.191 ± 0.064
